Tau fluor counter: counter-screen for tau fibril formation inhibitors. hit rate 0.93% among 280,000. AID 1463. Potency, µM (highest dose often 57.7 µM), for the others: top-dose activity change, negative = decrease. tau K18 P301L Alexa594 fluorescence, heparin fibrillization; further: potency means the concentration at half of the fitted maximal effect; on the % scale 0 is the no-effect control and ±100 the full control effect; nearly all actives have a fitted effect of over 55% in size
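Human tau K18 P301L (15 uM unlabeled, 0.24 uM Alexa 594-labeled) in 100 mM sodium acetate pH 7 with 20 uM heparin, 6 hr at 37 C. ThT 30 uM added, 1 hr ambient; Alexa 594 FP and total fluorescence read at 555/632 nm.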
Tau FP inhib: blocks human tau fibril formation measured by polarization. P10636. AID 1468. hit rate 0.39% among 280,000. Potency, µM (highest dose often 57.7 µM), for the others: top-dose activity, negative = inhibition, usual class: inhibitors. K18 P301L tau heparin fibrillization, Alexa594 FP, 6 h; further: potency means the concentration at half of the fitted maximal effect; on the % scale 0 is the no-effect control and ±100 the full control effect; nearly all actives have a fitted effect of over 55% in size
Target sequence (P10636 561-689 P618L limits assumed): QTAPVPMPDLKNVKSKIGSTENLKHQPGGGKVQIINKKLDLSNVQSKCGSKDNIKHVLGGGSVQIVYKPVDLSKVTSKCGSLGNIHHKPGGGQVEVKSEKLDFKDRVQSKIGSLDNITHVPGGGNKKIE
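Quantitative HTS format: compounds meet 15 uM recombinant K18 P301L tau and Alexa 594-tau tracer in 100 mM sodium acetate pH 7; 20 uM heparin triggers fibrillization at 37 C over 6 hr; FP gives the signal.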
Tau fibril ThT: inhibitors of human tau fibril formation, thioflavin T binding. Potency, µM (doses to about 57.4 µM), for inactives: at the top dose activity, negative = inhibition, usual class: inhibitors. hit rate 2.1% among 270,000. recombinant tau K18 P301L, heparin-induced fibrillization, ThT fluorescence; further: potency means the concentration at half of the fitted maximal effect; on the % scale 0 is the no-effect control and ±100 the full control effect; nearly all actives have a fitted effect of over 55% in size
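Using a mix of unlabeled (15 uM) and Alexa 594-labeled (0.24 uM) tau K18 P301L, heparin-triggered fibrillization over 6 hr at 37 C was scored by ThT fluorescence.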
CBFb-RUNX1 inh: blocks binding between human CBF-beta and RUNX1 | AlphaScreen CBFb-His/RUNX1-biotin binding, biochemical | 230,000 tested, under 10 active | Potency, µM (top dose mostly 59.8 µM), for the others: at the highest dose activity, negative = inhibition, usual class: inhibitors; further: % of control where 0% means no effect
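Compounds were screened at multiple concentrations against a preformed CBF-beta(His)/RUNX1(biotin) complex (30 nM of each) for 15 min at room temperature, followed by 90 min with nickel and streptavidin beads and AlphaScreen reading.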
KDM4E inh: blocks human JMJD2E demethylase activity. B2RXH2. JMJD2E catalytic domain, FDH-coupled NADH fluorescence (FDH is formaldehyde dehydrogenase). Potency, µM (top dose mostly 57.1 µM), inactives show top-dose activity change, negative = inhibition, hits mostly inhibitors. hit rate 1.6% among 230,000. AID 2147; active means well fitted inhibition curve with a large enough effect, not every such curve was filed as active; inconclusive means small, poorly fitted or top-dose-only effect, or another doubt; inactive means no such curve, though single readings can be large or run the other way;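 further: potency means the concentration at half of the fitted maximal effect; 0% = wells with enzyme and -100% = buffer wells without enzyme; nearly all actives have a fitted effect of over 50% in size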
Target sequence (B2RXH2 1-337 limits assumed): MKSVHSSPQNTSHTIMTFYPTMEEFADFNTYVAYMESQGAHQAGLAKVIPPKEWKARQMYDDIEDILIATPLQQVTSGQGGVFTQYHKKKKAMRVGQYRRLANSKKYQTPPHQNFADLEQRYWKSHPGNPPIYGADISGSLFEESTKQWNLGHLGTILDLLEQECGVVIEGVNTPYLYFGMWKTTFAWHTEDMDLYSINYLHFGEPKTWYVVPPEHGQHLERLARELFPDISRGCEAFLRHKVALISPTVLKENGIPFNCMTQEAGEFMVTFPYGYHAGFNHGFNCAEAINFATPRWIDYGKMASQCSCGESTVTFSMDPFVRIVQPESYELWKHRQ
Lamin A splicing: LMNA splicing modulation; Potency, µM (titrated, usually from 46.1 µM), without a hit: at the highest dose ratio change, negative = inhibition, hits mostly inhibitors; HeLa LMNA splicing GFP/RFP minigene ratio, 48 h; hit rate 0.01% among 200,000; active means well fitted inhibition curve with a large enough effect in the signal ratio, with a control signal flat, not every such curve was filed as active; inconclusive means small, poorly fitted or top-dose-only effect, or effect the other way, or a change in a side signal; the % refers to the signal ratio; further: potency means the concentration at half of the fitted maximal effect; on the % scale 0 is the no-effect control and ±100 the full control effect
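S3 HeLa stable clones carrying a lamin A-EGFP splicing minigene plus DsRed2 were seeded at 600 cells/well in Opti-MEM with 2% FBS, pin-dosed and incubated 48 h at 37°C. Acumen cytometry (488 nm) gave the GFP/RFP total-intensity ratio.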
Numbers without * were called inactive; ! = not confirmed by another sample; [ ] = another dose, or the depositor's remark. In the library only some 3.2% were active in any assay of this set; here they are far more common. Unless noted, the call rests on the fitted dose curve; in most records, active means well fitted curve in the direction sought with a large enough effect; inconclusive means small, poorly fitted or top-dose-only effect, or another doubt; inactive means no such curve, though single readings can be large; an effect the other way counts as inactive or inconclusive.

`O=C(N/N=C1\CCc2ccccc21)c1ccccc1O` gave Tau fluor counter -13%, Tau FP inhib -9%, Tau fibril ThT inconclusive, CBFb-RUNX1 inh -3%, KDM4E inh inconclusive and Lamin A splicing -13%.
For O=C(Nc1cc(Cl)cc(Cl)c1)c1ccc(F)c(S(=O)(=O)N2CCCC2)c1 the results were Tau fluor counter inconclusive, Tau FP inhib 14µM*, Tau fibril ThT -5% and Lamin A splicing -15%[46 µM].
Screening CCC1CN(C(=O)N2CCC(C(=O)N3CCN(c4ccccc4F)CC3)CC2)c2ccccc2O1 (centres undefined) returned Tau fluor counter 14µM*[quencher], Tau FP inhib 10%, Tau fibril ThT inconclusive and Lamin A splicing -6%[46 µM].
`C=CCN1C=C2C(=O)C(C)(OC(=O)c3cccs3)C(=O)C=C2C=C1CCCC(=O)OC` (centres undefined) gave Tau fluor counter 0%[11.6 µM], Tau FP inhib inconclusive, Tau fibril ThT inconclusive, CBFb-RUNX1 inh 2%[13.1 µM], KDM4E inh 16µM*! and Lamin A splicing -8%[9.22 µM].
For CCOc1ccc(NC(=O)/C(C#N)=C\c2ccc(-c3ccc(Cl)cc3)o2)cc1 the results were Tau fluor counter -19%, Tau FP inhib -14% and Tau fibril ThT 1.4µM*.
For CC1CCC(O)C/C1=C\C=C1/CCCC2(C)C1CCC2C(C)/C=C/C(C)C(C)C (centres undefined) the results were CBFb-RUNX1 inh 7%.
CCOC(=O)c1nnn(-c2ccc(OC)cc2)c1N was read as Tau fluor counter -2%, Tau FP inhib -2%, Tau fibril ThT -5%, CBFb-RUNX1 inh 15%, KDM4E inh 5% and Lamin A splicing -11%.
For Cc1ccc(OCC(=O)Nc2ccc3nc(SCC(=O)N4CCOCC4)sc3c2)cc1C the results were Tau fluor counter -21%, Tau FP inhib 6%, Tau fibril ThT -10% and Lamin A splicing 21%[46 µM].
For CCc1ccc(NSc2ccccc2[N+](=O)[O-])cc1 the results were Tau fluor counter 14µM*[quencher], Tau FP inhib 2%, Tau fibril ThT inconclusive, CBFb-RUNX1 inh inconclusive, KDM4E inh -6% and Lamin A splicing inconclusive.
For CC(=O)N1CC[n+]2c(-c3ccc(Cl)cc3)csc21 the results were Tau fluor counter -25%, Tau FP inhib inconclusive, Tau fibril ThT 28µM*, CBFb-RUNX1 inh -5%, KDM4E inh -8% and Lamin A splicing 7%.
For Cc1ccccc1N1C(S)=C(C#N)C(=O)NC1c1ccco1 (centres undefined) the results were Tau fluor counter -22%, Tau FP inhib inconclusive, Tau fibril ThT 25µM*, CBFb-RUNX1 inh -27%, KDM4E inh -29% and Lamin A splicing 0%[46 µM].
COc1ccc(C(=O)Nc2ccc(N3CCN(C(=O)c4ccccc4)CC3)cc2)cc1[N+](=O)[O-] was read as Tau fluor counter inconclusive, Tau FP inhib 10%, Tau fibril ThT 16µM*, CBFb-RUNX1 inh 0% and KDM4E inh 5%.
For Cc1nc(NC(=O)c2ccccc2)sc1-c1csc(Nc2ccc(Cl)cc2)n1 the results were Tau fluor counter 8.9µM*[quencher], Tau FP inhib 5%, Tau fibril ThT 5µM*, CBFb-RUNX1 inh -5%, KDM4E inh -9% and Lamin A splicing 13%.
COc1cccc(CNC(=O)c2ccc3c(c2)nc2n3CCC(C)C2)c1OC (centres undefined) was read as Tau fluor counter -3%, Tau FP inhib -10%, Tau fibril ThT -14% and Lamin A splicing 1%[46 µM].
`CCCSC1=N/C(=C\c2ccc([N+](=O)[O-])o2)C(=O)S1` gave Tau fluor counter inconclusive, Tau FP inhib inconclusive, Tau fibril ThT 13µM* and KDM4E inh inconclusive.
`CC1CCc2c(sc3nc(-c4cc5cc(Br)ccc5oc4=O)[nH]c(=O)c23)C1` (centres undefined) gave Tau fluor counter -8%, Tau FP inhib -11%, Tau fibril ThT -4% and Lamin A splicing 11%[46 µM].
`CCCn1nc([N+](=O)[O-])c(C(C#N)c2nc3ccccc3o2)c(Cl)c1=O` (centres undefined) gave Tau fluor counter 14µM*[quencher], Tau FP inhib inconclusive, Tau fibril ThT 7.1µM*, CBFb-RUNX1 inh -4%, KDM4E inh 5% and Lamin A splicing inconclusive.
Cc1ccc2c(c1)/C(=N/N1C(=O)c3ccccc3C1=O)C(=O)N2 was read as Tau fluor counter -5%, Tau FP inhib -3%, Tau fibril ThT inconclusive, CBFb-RUNX1 inh 7%, KDM4E inh 14% and Lamin A splicing inconclusive.
For Cc1c(CN2CCCC(C)C2)c(O)n(CCO)c(=O)c1C#N (centres undefined) the results were Tau fluor counter -2%[2.34 µM], Tau FP inhib 4%, Tau fibril ThT -4%, CBFb-RUNX1 inh 6%, KDM4E inh 14% and Lamin A splicing -6%[46 µM].
`COc1cccc(/C=N/NC(=O)CNC(=O)c2ccco2)c1O` gave Tau fluor counter -10%, Tau FP inhib 8%, Tau fibril ThT -14%, CBFb-RUNX1 inh 4% and KDM4E inh 14µM*.
For Oc1c(Cl)cc(Cl)cc1/C=N/c1nccs1 the results were Tau fluor counter inconclusive, Tau FP inhib -12%, Tau fibril ThT inconclusive, CBFb-RUNX1 inh -27%, KDM4E inh inconclusive and Lamin A splicing -9%.
For O=C(Cn1c(=O)n(Cc2ccc3c(c2)OCO3)c(=O)c2oc3ccccc3c21)Nc1ccccc1 the results were Tau fluor counter -23%, Tau FP inhib inconclusive and Tau fibril ThT inconclusive.
Screening O=C(Nc1nnc(COc2ccc(Cl)cc2)s1)c1ccco1 returned Tau fluor counter -24%, Tau FP inhib inconclusive, Tau fibril ThT 32µM*, CBFb-RUNX1 inh 8%, KDM4E inh inconclusive and Lamin A splicing 13%[46 µM].
For COc1cccc(NC(=O)C2CCCN2S(=O)(=O)c2ccc3nc(-c4ccccc4)[nH]c3c2)c1 (centres undefined) the results were Tau fluor counter -11%, Tau FP inhib -15%, Tau fibril ThT -11% and Lamin A splicing inconclusive.
Screening CN(C)c1ncc2nc(-c3ccc(F)cc3)c(=O)n(CCc3ccccc3)c2n1 returned Lamin A splicing 15%.

High-throughput results deposited in PubChem by National Center for Advancing Translational Sciences (NCATS).
